Assay results from the supplement of paper PMC3334620.
In all, about 33,000 sequences were measured (“E-score (-0.5 to 0.5)”: median about -0.016, highest 2% from about 0.3 on). The full list was thinned out, with the highest values kept by preference.

Molecular target: T1, Yer184c (UniProt P39961)
T1 sequence: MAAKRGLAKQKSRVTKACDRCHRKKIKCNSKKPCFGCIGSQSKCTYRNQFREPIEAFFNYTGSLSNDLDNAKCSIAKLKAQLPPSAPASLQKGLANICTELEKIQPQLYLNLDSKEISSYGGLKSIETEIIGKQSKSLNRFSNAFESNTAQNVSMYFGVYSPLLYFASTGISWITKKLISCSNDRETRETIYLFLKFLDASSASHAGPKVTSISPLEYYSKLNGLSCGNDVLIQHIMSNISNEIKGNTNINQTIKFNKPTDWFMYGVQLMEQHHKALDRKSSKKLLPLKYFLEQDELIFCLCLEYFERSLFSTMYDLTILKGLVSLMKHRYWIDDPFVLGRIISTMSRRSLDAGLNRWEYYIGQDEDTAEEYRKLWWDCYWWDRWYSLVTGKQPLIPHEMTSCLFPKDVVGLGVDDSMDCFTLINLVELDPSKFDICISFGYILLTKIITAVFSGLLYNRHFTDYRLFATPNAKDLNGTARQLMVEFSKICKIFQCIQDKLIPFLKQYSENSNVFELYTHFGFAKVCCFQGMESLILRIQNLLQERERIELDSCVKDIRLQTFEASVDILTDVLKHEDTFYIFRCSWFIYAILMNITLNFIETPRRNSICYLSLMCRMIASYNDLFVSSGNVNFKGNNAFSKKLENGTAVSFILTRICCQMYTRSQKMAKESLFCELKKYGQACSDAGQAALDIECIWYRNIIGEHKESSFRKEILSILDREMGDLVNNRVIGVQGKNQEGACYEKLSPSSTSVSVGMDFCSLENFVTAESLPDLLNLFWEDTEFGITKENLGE
Test: PBM E-score (8-mer binding enrichment) (E-score (-0.5 to 0.5)); higher = stronger / more preferred TF binding
Conditions: protein concentration: 100 nM; construct: GST-full length
Description: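 Universal 'all 10-mer' protein binding microarrays (Agilent AMADID 015681) probed with GST-tagged S. cerevisiae TFs (full-length or DBD) made by in vitro transcription/translation (PURExpress), about 100-200 nM. Bound TF was detected with fluorescent anti-GST. Each ungapped 8-mer (which stands for itself and its reverse complement) is scored by the PBM enrichment score (E-score), a modified Wilcoxon-Mann-Whitney statistic from -0.5 to +0.5, computed with the Universal PBM Analysis Suite. Scale: above 0.35 generally sequence-specific binding.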

Row | Sequence | PBM E-score
1 | CCGTGCCG | 0.312
2 | GTACTATA | 0.176
3 | ATACTCGA | -0.0376
4 | AGGGAACA | 0.00359
5 | GGAGTGCC | 0.0423
6 | GCCGAAAC | 0.34
7 | AACCGACT | 0.0723
8 | CCGGCGTA | 0.313
9 | CCCACGGA | 0.157
10 | GGGAAAAA | 0.123
11 | AATGGTAC | -0.00404
12 | ATCTTCGA | -0.0159
13 | TCCGGACA | 0.431
14 | TGGCTTAA | 0.175
15 | AGACCGAT | 0.0681
16 | CGCGCCGA | 0.256
17 | CACTGCGA | -0.0568
18 | ACGGACAA | 0.27
19 | CACCAGGC | -0.103
20 | GGTGCCAC | -0.119
21 | AAGCCGAG | 0.286
22 | ATTTTCCA | 0.178
23 | CTTCCGTC | 0.209
24 | AAACGGAA | 0.403
25 | CTCTCGGC | 0.238

Row | Sequence | PBM E-score
26 | AATACCGC | 0.0781
27 | TAGAAATA | 0.126
28 | GAAAGAGC | -0.0552
29 | CCTGCATA | -0.105
30 | CTCTTTCC | -0.089
31 | AGGATCAA | 0.14
32 | GAATAGGA | 0.0511
33 | AAGCAGTA | -0.209
34 | AAGGGGTA | -0.351
35 | ACCGGACT | 0.101
36 | AGCCAAGG | -0.16
37 | CCCGGCAG | 0.131
38 | CCGCGCGC | 0.154
39 | ATGCCGCA | 0.124
40 | AACGGCCG | 0.3
41 | ACCCCGCA | -0.0654
42 | GAGGCCCA | -0.319
43 | CTTCTGAC | -0.218
44 | GATTCGTA | 0.125
45 | CTAGAACC | -0.00303
46 | AGAGATCC | -0.00438
47 | ACGGGAAA | 0.159
48 | GGTGCCGA | 0.266
49 | GGAAATAA | 0.319
50 | CGGACGAA | 0.353

Row | Sequence | PBM E-score
51 | CTCCGGCC | 0.125
52 | ATCGTGGC | -0.101
53 | ATGCATTA | 0.0989
54 | AGTGTGCA | -0.0513
55 | ATGCGGCC | 0.109
56 | ACATCCTG | 0.0484
57 | GGGACGAA | 0.0852
58 | ATTGCGGC | 0.0068
59 | ATTTAGTA | 0.328
60 | AACGGAGT | 0.312
61 | CACGGATC | 0.256
62 | CCCGGACA | 0.283
63 | AGTCCCCC | -0.483
64 | ACAAGGTC | -0.234
65 | CGAGCTCA | 0.144
66 | TAAACGGA | 0.311
67 | ATGATCAC | -0.0394
68 | ATTTCCAC | 0.067
69 | CCGGTCGA | 0.141
70 | CCGGTCCG | 0.338
71 | AACCTCTT | 0.178
72 | GCTAGCGA | -0.147
73 | AGATTAGG | -0.068
74 | CCCTAAAA | -0.238
75 | CCGCCGAC | 0.109

Row | Sequence | PBM E-score
76 | AGTGCTTG | -0.109
77 | ATCCGGCG | 0.321
78 | GTCGGAAC | 0.217
79 | CGCGGCAA | 0.274
80 | ATCTCACA | -0.0208
81 | AAAATTAT | 0.316
82 | TATATCGA | 0.161
83 | GTCTTTCA | -0.0723
84 | GGTTCGGA | 0.281
85 | GCGGAGTA | 0.0105
86 | CGGAAAAG | 0.248
87 | ATGGTTTC | 0.0728
88 | GATGAGCA | 0.0238
89 | ACCAGACT | -0.0238
90 | AACGGATA | 0.374
91 | GAATATAA | 0.085
92 | TATTAAAA | 0.318
93 | CATGCCAG | -0.161
94 | ATTTCGTC | -0.0283
95 | ACGGATCG | 0.0937
96 | AGGCTCAA | -0.157
97 | GGGAAGCA | -0.128
98 | AAGCGCCA | -0.208
99 | AATTCGGC | 0.24
100 | AATAATAT | 0.333

Row | Sequence | PBM E-score
101 | TCGAGACA | -0.0512
102 | GCATCCCC | -0.168
103 | AAGTCTAA | -0.093
104 | CGGCTCAA | 0.314
105 | GTTCTGGA | 0.0262
106 | CCTCCTTA | -0.179
107 | TAAAAGTA | 0.161
108 | GCCGGAAC | 0.403
109 | CGTCCCCA | -0.276
110 | CGGAGACC | 0.0297
111 | GTCAACGA | -0.0301
112 | AGACGGAA | 0.277
113 | ACGCGGCG | 0.113
114 | ATAGTCGA | 0.0238
115 | ACCAATCA | 0.0919
116 | GCGGCGCC | 0.299
117 | CAACTCCG | 0.197
118 | CTGCCGAA | 0.297
119 | ACTTCATA | -0.0295
120 | TCGGAAAA | 0.382
121 | CGCCGGGC | 0.286
122 | AATCGGCC | 0.146
123 | CCATAACC | -0.184
124 | TAGTCTAA | -0.101
125 | AAAACTGT | 0.0544

Row | Sequence | PBM E-score
126 | ACCGGACC | 0.29
127 | ATGACCTG | -0.0827
128 | GGACCGAC | 0.12
129 | GAAACGGA | 0.294
130 | AAGGGCGA | -0.211
131 | CCAACGGA | 0.101
132 | CGGAAAAC | 0.349
133 | CCGCCGCC | 0.0576
134 | ACAGCCGC | -0.0252
135 | AACCGAGC | 0.323
136 | CGCCGAGC | 0.344
137 | ACATCCGG | 0.397
138 | CGTTCCGC | 0.262
139 | TAAGCACA | 0.189
140 | CCGGAATC | 0.336
141 | ATCCGCGA | 0.105
142 | CGGCACCC | 0.048
143 | ACTCGGCA | 0.299
144 | ACGGAATG | 0.167
145 | CGAATTTC | 0.276
146 | TGCCGGCA | 0.431
147 | ATATAACC | -0.0755
148 | ATCCGAAC | 0.261
149 | ATTCTTCC | 0.083
150 | TCGGTTCA | 0.148

Row | Sequence | PBM E-score
151 | CCCGGCAA | 0.335
152 | CTCCAAGC | -0.181
153 | AACTGCAA | 0.0848
154 | CACACTGC | -0.155
155 | CATTCCGA | 0.278
156 | AGGCTCAG | -0.163
157 | CGTCCGTA | 0.0308
158 | ATTTCCCA | 0.107
159 | AATCTCCG | 0.3
160 | ACTCCGGC | 0.326
161 | CTTTAAAC | -0.052
162 | GTCGGCTA | 0.153
163 | CGGCCGAG | 0.372
164 | AAGAAATG | 0.227
165 | AACGGTAC | 0.187
166 | CGCCCAAA | 0.0692
167 | ATCCGGAT | 0.442
168 | ATCGGAAT | 0.379
169 | ACGGGACC | -0.109
170 | TCCGTTAA | 0.305
171 | ATCCCCGG | 0.185
172 | AACATCAA | 0.156
173 | TCCGGCGA | 0.38
174 | TCCTGCAA | -0.0596
175 | AACCATCA | 0.0573

Row | Sequence | PBM E-score
176 | ATATTCCA | 0.16
177 | CGGAACGC | 0.241
178 | TCGGACGA | 0.278
179 | GCGGCTAA | 0.186
180 | ATTTGCCC | 0.0315
181 | GCGGCACA | 0.129
182 | ATCCGGGG | 0.262
183 | AACCGCGA | 0.225
184 | AGAGTAAC | 0.0419
185 | GACAGAGC | -0.128
186 | GCGGACCA | 0.243
187 | GATTGGCC | -0.0975
188 | TTTATAAA | 0.348
189 | CTGGAACA | 0.122
190 | ATGGCCCC | -0.162
191 | AGATCATC | 0.0775
192 | GTCACTTA | 0.122
193 | GGATAAAA | 0.248
194 | ATTTTTCG | 0.314
195 | CTCGGAGA | 0.252
196 | AAATATAC | 0.0721
197 | CCCGAGGA | 0.0175
198 | GTTAGACA | 0.222
199 | ATCCGAAA | 0.321
200 | GCCGAGGA | 0.335

Row | Sequence | PBM E-score
201 | GATCTGAC | -0.0541
202 | AGTGCCGA | 0.333
203 | ACCGGCGC | 0.226
204 | CTATTAAA | 0.21
205 | AACTCGAT | 0.12
206 | TCAACACA | 0.179
207 | CTAGAGTA | -0.0589
208 | AATTCCGT | 0.328
209 | CGACGCCG | 0.239
210 | TCCTTACA | -0.0191
211 | GCCCGAGA | 0.24
212 | AGACCTAT | 0.0227
213 | GTAGCTAA | -0.0505
214 | ACAACCTA | -0.00165
215 | AAGGCTTC | -0.0592
216 | CGGCTTAA | 0.393
217 | AAGATAGT | 0.108
218 | CGATATTC | 0.155
219 | TTATACAA | 0.313
220 | GACTGGTA | 0.00991
221 | GCGCGGCC | 0.177
